# In PubChem BioAssay (Tox21):
# Where “and” joins values, the source holds several entries; their conditions need not be identical. Equal entries are not always repeated. Inconclusive results are not listed. Entries that show only a call come without a potency. Some compounds were tested as several samples or in several runs, with calls that do not always agree. Calls of active or inactive are those of the source. Unless noted, the call rests on the fitted dose curve; in most records, active means well fitted curve in the direction sought with a large enough effect in the repeat runs; inconclusive means weak or mixed curves; inactive means no such curve, though single readings can be large; an effect the other way counts as inactive or inconclusive.
# What was measured:
# [1] = qHTS assay to identify small molecule antagonists of the glucocorticoid receptor (GR) signaling pathway - cell viability counter screen (AID 720693); further: nearly all actives have a fitted effect of over 55% in size; further: potency means the concentration at half of the fitted maximal effect
# [2] = qHTS assay for identifying genotoxic compounds that show differential cytotoxicity against isogenic chicken DT40 cell lines with known DNA damage response pathways - wild type cell line (AID 743012); further: nearly all actives have a fitted effect of over 60% in size; further: potency means the concentration at half of the fitted maximal effect
# In short: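 Viability of DNA repair-proficient chicken DT40 cells was assessed by CellTiter-Glo luminescence following 40 h compound exposure at 37 C/5% CO2.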
# [3] = qHTS assay for identifying genotoxic compounds that show differential cytotoxicity against isogenic chicken DT40 cell lines with known DNA damage response pathways - Rev3 mutant cell line (AID 743014); further: nearly all actives have a fitted effect of over 55% in size; further: potency means the concentration at half of the fitted maximal effect
# [4] = qHTS assay to identify small molecule antagonists of the androgen receptor (AR) signaling pathway - cell viability counter screen (AID 743033; further: nearly all actives have a fitted effect of over 45% in size; further: potency means the concentration at half of the fitted maximal effect)
# [5] = qHTS assay to identify small molecule antagonists of the androgen receptor (AR) signaling pathway using the MDA cell line - cell viability counter screen (AID 743041; further: nearly all actives have a fitted effect of over 45% in size; further: potency means the concentration at half of the fitted maximal effect)
# In short: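 Compound exposure lasted 16 h at 37C in MDA-kb2 AR-luc cells stimulated with R1881. Protease-based CellTiter-Fluor reagent was applied for the final 30 min and fluorescence measured.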
# [6] = qHTS assay for identifying genotoxic compounds that show differential cytotoxicity against isogenic chicken DT40 cell lines with known DNA damage response pathways - Rad54/Ku70 mutant cell line (AID 743015); further: nearly all actives have a fitted effect of over 60% in size; further: potency means the concentration at half of the fitted maximal effect
# [7] = biological target: Androgen receptor (Homo sapiens) (UniProt P10275); assay: qHTS assay to identify small molecule antagonists of the androgen receptor (AR) signaling pathway (AID 743035; active means well fitted inhibition curve with a large enough effect in the signal ratio in the repeat runs, not every such curve was filed as active; the % refers to the signal ratio)
# In short: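 Reporter HEK293 cells were exposed to compounds and R1881 overnight (16 h, 37C); beta-lactamase activity was then quantified by FRET fluorescence.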
# [8] = biological target: Androgen receptor (Homo sapiens) (UniProt P10275); assay: qHTS assay to identify small molecule agonists of the androgen receptor (AR) signaling pathway using the MDA cell line (AID 743040; further: nearly all actives have a fitted effect of over 20% in size)
# In short: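 Testing was done with the MDA-kb2 AR-luc line, a human breast carcinoma stably transfected with MMTV-luciferase containing AR and GR response elements. Cells were exposed 16 h at 37C before ONE-Glo luminescence detection.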
# [9] = biological target: Androgen receptor (Homo sapiens) (UniProt P10275); assay: qHTS assay to identify small molecule antagonists of the androgen receptor (AR) signaling pathway using the MDA cell line (AID 743042; further: nearly all actives have a fitted effect of over 55% in size; further: potency means the concentration at half of the fitted maximal effect)
# In short: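 MDA-kb2 breast carcinoma cells carrying MMTV-luciferase (AR/GR responsive) were co-treated with compounds and the agonist R1881 for 16 h at 37C. Inhibition read as ONE-Glo luminescence; CellTiter-Fluor fluorescence measured in parallel for cytotoxicity.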
# [10] = biological target: Androgen receptor (Homo sapiens) (UniProt P10275); assay: qHTS assay to identify small molecule agonists of the androgen receptor (AR) signaling pathway (AID 743036; active means well fitted activation curve with a large enough effect in the signal ratio in the repeat runs, with a control signal flat, not every such curve was filed as active; the % refers to the signal ratio)
# In short: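 Screening used 2,000 AR-bla HEK293 cells per well, treated 16 h at 37C with test compounds in DMSO alongside positive and DMSO-only controls; beta-lactamase activity was then read by LiveBLAzer B/G FRET fluorescence after 2 h at room temperature.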
# Sequence of Androgen receptor (Homo sapiens) (P10275 whole entry, looked up): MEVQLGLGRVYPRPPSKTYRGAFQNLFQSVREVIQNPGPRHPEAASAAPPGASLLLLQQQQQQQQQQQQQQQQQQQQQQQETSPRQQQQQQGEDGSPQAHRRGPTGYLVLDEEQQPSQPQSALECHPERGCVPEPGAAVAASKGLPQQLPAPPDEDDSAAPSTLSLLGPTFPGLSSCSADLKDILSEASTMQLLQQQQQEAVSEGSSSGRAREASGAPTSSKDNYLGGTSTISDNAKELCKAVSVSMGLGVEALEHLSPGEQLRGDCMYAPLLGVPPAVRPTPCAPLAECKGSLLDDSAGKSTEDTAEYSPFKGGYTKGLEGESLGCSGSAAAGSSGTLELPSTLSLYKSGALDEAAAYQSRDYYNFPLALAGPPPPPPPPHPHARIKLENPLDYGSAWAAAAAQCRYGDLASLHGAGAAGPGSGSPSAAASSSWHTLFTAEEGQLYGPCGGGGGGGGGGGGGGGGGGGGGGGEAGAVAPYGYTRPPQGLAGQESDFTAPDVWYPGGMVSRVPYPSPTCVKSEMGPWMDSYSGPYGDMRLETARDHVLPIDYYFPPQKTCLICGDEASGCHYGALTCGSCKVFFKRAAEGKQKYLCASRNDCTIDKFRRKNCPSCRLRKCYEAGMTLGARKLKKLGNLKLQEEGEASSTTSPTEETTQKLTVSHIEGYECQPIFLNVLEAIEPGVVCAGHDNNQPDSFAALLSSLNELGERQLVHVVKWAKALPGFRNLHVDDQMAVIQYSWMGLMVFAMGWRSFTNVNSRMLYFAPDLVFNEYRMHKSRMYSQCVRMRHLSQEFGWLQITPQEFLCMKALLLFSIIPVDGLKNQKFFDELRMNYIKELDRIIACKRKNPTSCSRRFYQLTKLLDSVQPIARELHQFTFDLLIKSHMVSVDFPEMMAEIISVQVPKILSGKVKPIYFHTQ
smiles,measurement,setting,value
Cc1cccc([N+](=O)[O-])c1C(=O)O,Potency,[1],inactive
same,Potency,[2],inactive
same,Potency,[3],inactive
same,Potency,[4],inactive
same,Potency,[5],inactive
Cc1scc2c1N(C(=O)CN1CCN(C)CC1)c1ccccc1NC2=O,Potency,[1],inactive
same,Potency,[2],inactive
same,Potency,[3],inactive
same,Potency,[4],inactive
NNCCc1ccccc1,Potency,[1],inactive
same,Potency,[2],inactive
same,Potency,[3],inactive
same,Potency,[4],inactive
same,Potency,[5],inactive
O=S(=O)(O)c1ccc2nc(-c3ccccc3)[nH]c2c1,Potency,[1],20.8 µM (active)
same,Potency,[2],inactive and 46.2 µM (active)
same,Potency,[4],inactive
Cc1occc(=O)c1OC(=O)C(C)C,Potency,[1],inactive
same,Potency,[2],inactive
same,Potency,[6],inactive
same,Potency,[4],inactive
CCOc1ccc2c(c1)C(C)=CC(C)(C)N2,Potency,[1],inactive
same,Potency,[2],13.3 µM (active) and 13.7 µM (active)
same,Potency,[3],26.6 µM (active) and 27.2 µM (active) and 17.2 µM (active)
same,Potency,[4],inactive
same,Potency,[7],inactive
same,outcome,[8],inactive
same,Potency,[5],inactive
same,Potency,[9],inactive
Nc1ccc2cc3ccccc3cc2c1,Potency,[1],inactive
same,Potency,[2],inactive
same,Potency,[4],inactive
same,Potency,[5],inactive
O=c1n(CC2CO2)c(=O)n(CC2CO2)c(=O)n1CC1CO1 (centres undefined),Potency,[1],inactive
same,Potency,[2],376 nM (active) and 193 nM (active)
same,Potency,[3],53.1 nM (active) and 38.6 nM (active)
same,Potency,[4],inactive
same,Potency,[5],inactive
O=C(Cl)c1cccc(C(=O)Cl)c1,Potency,[1],inactive
same,Potency,[2],inactive
same,Potency,[3],inactive
same,Potency,[4],inactive
CC1COc2c(N3CCN(C)CC3)c(F)cc3c(=O)c(C(=O)O)cn1c23 (centres undefined),Potency,[1],inactive
same,Potency,[2],inactive
same,Potency,[3],inactive
same,Potency,[4],inactive
same,Potency,[5],inactive
CCCOC(=O)c1cc(O)c(O)c(O)c1,Potency,[1],inactive
same,Potency,[2],13.3 µM (active) and 43.1 µM (active) and 43.3 µM (active)
same,Potency,[3],15 µM (active) and 27.2 µM (active) and 30.6 µM (active)
same,Potency,[4],inactive
same,Potency,[5],inactive
CCN(CC)C(=O)Nc1ccc(OCC(O)CNC(C)(C)C)c(C(C)=O)c1 (centres undefined),Potency,[1],inactive
same,Potency,[2],inactive
same,Potency,[3],inactive
same,Potency,[7],inactive
same,Potency,[10],inactive
same,outcome,[8],inactive
same,Potency,[5],inactive
same,Potency,[9],inactive
Nc1nc2ccccc2[nH]1,Potency,[1],inactive
same,Potency,[2],inactive
same,Potency,[3],inactive
same,Potency,[4],inactive
same,Potency,[5],inactive
CCCNC(C)C(=O)Nc1ccccc1C (centres undefined),Potency,[1],inactive
same,Potency,[2],inactive
same,Potency,[6],inactive
same,Potency,[4],inactive
CCC(CO)(CO)COCC(CC)(CO)CO,Potency,[1],inactive
same,Potency,[2],inactive
same,Potency,[6],inactive
same,Potency,[4],inactive
same,Potency,[5],inactive
CCCCC/C=C/CC1CC(=O)OC1=O (centres undefined),Potency,[1],inactive
same,Potency,[2],inactive
same,Potency,[3],inactive
same,Potency,[4],inactive
same,Potency,[5],inactive
Oc1c(Cl)cc(Cl)cc1Sc1cc(Cl)cc(Cl)c1O,Potency,[1],19.5 µM (active) and 28 µM (active) and 21.9 µM (active)
same,Potency,[2],11.9 µM (active) and 27.4 µM (active) and 17.2 µM (active)
same,Potency,[3],17.3 µM (active) [middle of 4 runs]
same,Potency,[4],6.18 µM (active) and 8.85 µM (active) and 6.16 µM (active)
same,Potency,[5],55.4 µM (active)
Oc1ccc(Cl)cc1Cc1cc(Cl)ccc1O,Potency,[1],39.6 µM (active) and 34.7 µM (active)
same,Potency,[2],23.7 µM (active) and 39.3 µM (active) and 21.7 µM (active)
same,Potency,[3],16.8 µM (active) and 31.2 µM (active) and 10.9 µM (active)
same,Potency,[4],19.8 µM (active) and 11 µM (active)
same,Potency,[10],inactive
same,outcome,[8],inactive
same,Potency,[9],27.8 µM (active) and 38.6 µM (active)
Nc1cc(S(=O)(=O)O)cc2cc(S(=O)(=O)O)cc(O)c12,Potency,[1],inactive
same,Potency,[2],inactive
same,Potency,[3],inactive and 24.3 µM (active)
same,Potency,[4],inactive
[Cl][In]([Cl])[Cl],Potency,[1],inactive
same,Potency,[2],inactive
same,Potency,[3],inactive
same,Potency,[4],inactive
same,Potency,[5],inactive
CC(C)(c1ccccc1)c1ccc(Nc2ccc(C(C)(C)c3ccccc3)cc2)cc1,Potency,[1],inactive
same,Potency,[2],inactive and 54.5 µM (active)
same,Potency,[3],inactive and 54.5 µM (active)
same,Potency,[4],inactive
same,Potency,[5],inactive
COC(c1ccccc1)(c1ccccc1)[C@H](Oc1nc(C)cc(C)n1)C(=O)O,Potency,[1],inactive
same,Potency,[2],inactive
same,Potency,[3],inactive
same,Potency,[4],inactive
CC(C(O)c1ccc(O)cc1)N1CCC(Cc2ccccc2)CC1 (centres undefined),Potency,[1],inactive
same,Potency,[2],2.11 µM (active)
same,Potency,[3],335 nM (active)
same,Potency,[4],inactive
CN(C)c1ccc2nc3ccc(=[N+](C)C)cc-3sc2c1,Potency,[2],473 nM (active) and 2.34 µM (active) and 686 nM (active)
same,Potency,[3],750 nM (active) and 587 nM (active) and 686 nM (active)
same,Potency,[6],422 nM (active) and 262 nM (active) and 386 nM (active)
same,Potency,[4],1.87 µM (active) and 3.09 µM (active)
same,Potency,[5],5.96 µM (active) and 11.7 µM (active) and 17.2 µM (active)
CCCCCC(=O)O[C@]1(C(C)=O)CC[C@H]2[C@@H]3CCC4=CC(=O)CC[C@]4(C)[C@H]3CC[C@@]21C,Potency,[2],3.76 µM (active) and 3.83 µM (active)
same,Potency,[3],3.76 µM (active) and 2.15 µM (active)
same,Potency,[6],7.5 µM (active) and 5.41 µM (active)
same,Potency,[4],inactive and 24.4 µM (active)
same,Potency,[5],inactive
CC(C)CCOC(=O)c1ccc(N(C)C)cc1,Potency,[1],inactive
same,Potency,[4],inactive
CCc1cc(C(C)(C)C)c(O)c(C(C)(C)C)c1,Potency,[1],inactive
same,Potency,[3],inactive and 15.4 µM (active)
same,Potency,[4],inactive
same,Potency,[5],inactive
O=C1NCC2(CCN(CCc3ccccc3)CC2)O1,Potency,[4],inactive
same,Potency,[5],inactive
O=C(O)c1cn(-c2ccc(F)cc2)c2cc(N3CCNCC3)c(F)cc2c1=O,Potency,[1],inactive
same,Potency,[3],inactive
same,Potency,[4],inactive
CC(C)(C)NCC(O)c1cc(O)cc(O)c1 (centres undefined),Potency,[2],inactive
same,Potency,[6],inactive
same,Potency,[4],inactive
same,Potency,[5],inactive
OCCN1CCNCC1,Potency,[1],inactive
same,Potency,[3],31200 nM (active)
same,Potency,[6],inactive
same,Potency,[4],inactive
same,Potency,[5],inactive
CCCC(=O)c1ccccc1,Potency,[1],inactive
same,Potency,[6],inactive
same,Potency,[4],inactive
same,Potency,[7],inactive
same,outcome,[8],inactive
same,Potency,[5],inactive
same,Potency,[9],inactive
CC(=O)OCC1=C(C(=O)O)N2C(=O)[C@@H](NC(=O)Cc3cccs3)[C@H]2SC1,Potency,[1],inactive
same,Potency,[6],inactive
same,Potency,[4],inactive
same,Potency,[5],inactive
